Records with an inconclusive call do not appear. The source holds several records for some structures; these can differ, active in one and inactive in another. The source made the active and inactive calls. Unless noted, calls come from the whole dose curve.
Key:
[1] = target: Thyrotropin receptor (Homo sapiens) (UniProt P16473); assay: qHTS assay to identify small molecule agonists of the thyroid stimulating hormone receptor (TSHR) signaling pathway (AID 1224843); note: nearly all actives have a fitted effect of over 45% in size; note: potency is the fitted concentration of half-maximal effect
Thyrotropin receptor (Homo sapiens), sequence (P16473 whole entry, looked up): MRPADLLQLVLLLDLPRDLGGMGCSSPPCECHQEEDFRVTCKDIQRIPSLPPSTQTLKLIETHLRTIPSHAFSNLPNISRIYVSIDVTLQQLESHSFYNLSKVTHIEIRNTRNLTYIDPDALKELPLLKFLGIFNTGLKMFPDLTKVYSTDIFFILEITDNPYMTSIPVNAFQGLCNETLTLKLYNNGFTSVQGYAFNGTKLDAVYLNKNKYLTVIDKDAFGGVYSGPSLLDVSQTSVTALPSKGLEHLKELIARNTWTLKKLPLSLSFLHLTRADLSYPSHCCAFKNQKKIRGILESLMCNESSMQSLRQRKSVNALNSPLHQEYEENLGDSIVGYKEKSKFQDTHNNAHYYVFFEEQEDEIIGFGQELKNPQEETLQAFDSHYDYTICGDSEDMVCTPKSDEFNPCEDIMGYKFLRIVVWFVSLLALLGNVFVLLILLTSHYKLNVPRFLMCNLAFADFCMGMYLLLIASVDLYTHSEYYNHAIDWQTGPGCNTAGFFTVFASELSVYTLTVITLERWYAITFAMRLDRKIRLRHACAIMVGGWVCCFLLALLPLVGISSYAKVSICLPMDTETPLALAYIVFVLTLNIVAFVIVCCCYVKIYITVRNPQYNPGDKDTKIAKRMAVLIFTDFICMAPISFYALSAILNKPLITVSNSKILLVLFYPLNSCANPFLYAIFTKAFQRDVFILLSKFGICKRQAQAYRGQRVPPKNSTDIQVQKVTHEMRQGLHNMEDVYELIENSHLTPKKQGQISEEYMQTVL
How it was run: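 Using 15 concentrations per compound in triplicate, cAMP production was monitored in TSHR-HEK293 cells after 30 min compound incubation at RT; HTRF reagents followed, with fluorescence intensity recorded after 1 h.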

[2] = qHTS assay to identify small molecule agonists of the hypoxia (HIF-1) signaling pathway - cell viability counter screen (AID 1224844); note: nearly all actives have a fitted effect of over 50% in size; note: potency is the fitted concentration of half-maximal effect
How it was run: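 Same wells as the HIF-1 reporter screen; ME-180 cells carrying HRE-bla, 17 hr treatment at 37C; CellTiter-Glo luminescence read after 30 min at room temperature.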

[3] = qHTS assay to identify small molecule agonists of H2AX (AID 1224845; active = well fitted activation curve with a large enough effect in the signal ratio in the repeat runs, not every such curve was filed as active; the % refers to the signal ratio)
How it was run: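 Wild-type CHO-K1 cells plated overnight, then exposed 3 hr at 37C to compounds at 15 concentrations (0.76% DMSO). Lysed, then HTRF anti-pH2AX(S139)-cryptate/anti-H2AX-d2 detection after 24 hr at room temperature; emissions 665 and 620 nm.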

[4] = qHTS assay to identify small molecule agonists of the hypoxia (HIF-1) signaling pathway (AID 1224846; active = well fitted activation curve with a large enough effect in the signal ratio in the repeat runs, not every such curve was filed as active; the % refers to the signal ratio)
How it was run: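 In ME-180 cells bearing an HRE-bla construct, 17 h treatment with DMSO-dissolved compounds at 37C was followed by CCF4-AM loading to quantify reporter induction.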

[5] = qHTS assay to identify small molecule agonists of H2AX - cell viability counter screen (AID 1224847); note: top concentration of the series differs between compounds; nearly all actives have a fitted effect of over 30% in size
How it was run: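 Wild-type CHO-K1 cells (10% FBS medium) were plated overnight at 37C, exposed to compounds at 15 concentrations for 3 hr at 37C (0.76% DMSO final), and viability was read as CellTiter-Glo luminescence after 30 min at room temperature.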

[6] = qHTS assay to identify small molecule agonists of the estrogen related receptor (ERR) signaling pathway from Tox21 library (AID 1224849); conditions: ERR reporter cell line, ONE-Glo luciferase, 18 h; note: nearly all actives have a fitted effect of over 15% in size
How it was run: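 Reporter cells (ERR, NTP source) treated with Tox21 10K compounds 18 h, 37 C. Readout: ONE-Glo luminescence, 30 min RT.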

[7] = qHTS RealTime-Glo MT Cell Viability Assay in HEK293 cells - 32 hour (AID 1224868; active = well fitted curve in the direction sought with a large enough effect in the repeat runs; an effect the other way counts as inactive or inconclusive; note: top concentration of the series differs between compounds; nearly all actives have a fitted effect of over 50% in size)
How it was run: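 Cells + reagent dispensed (600 cells/well, HEK293) → 5 h at 37 C/5% CO2 → 23 nL compound in DMSO pinned → 40 h at 37 C → luminescence read at 0, 8, 16, 24, 32, 40 h.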

[8] = A CellTox Green Cytotoxicity Assay to monitor cytotoxicity in HEK293 cells - 0 hour (AID 1224869; active = well fitted curve in the direction sought with a large enough effect in the repeat runs; an effect the other way counts as inactive or inconclusive; note: nearly all actives have a fitted effect of over 50% in size; note: potency is the fitted concentration of half-maximal effect)
How it was run: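 Homogeneous no-lysis format: HEK293 cell suspension mixed with CellTox Green reagent, seeded, incubated 5 h at 37 C/5% CO2, then dosed by pintool with compound in DMSO.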

[9] = qHTS assay to identify small molecule antagonists of the estrogen related receptor (ERR) signaling pathway from Tox21 library (AID 1224848; active = well fitted curve in the direction sought with a large enough effect in the repeat runs; an effect the other way counts as inactive or inconclusive; note: nearly all actives have a fitted effect of over 50% in size)
How it was run: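 Tox21 10K compounds in DMSO tested for ERR pathway antagonism in NTP's ERR cell line; 18 h, 37 C exposure; ONE-Glo luminescence.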

[10] = qHTS RealTime-Glo MT Cell Viability Assay in HepG2 cells - 24 hour (AID 1224867; active = well fitted curve in the direction sought with a large enough effect in the repeat runs; an effect the other way counts as inactive or inconclusive; note: nearly all actives have a fitted effect of over 50% in size)
How it was run: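 Real-time, nonlytic viability: 600 HepG2 cells/well mixed with NanoLuc enzyme plus prosubstrate; 5 h settle, compound (DMSO) added by pintool; luminescence monitored over 40 h at 37 C.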

[11] = at 92.4 µM (top of the series) unless noted
% is set by controls: 0 for no effect and ±100 for the full control effect.

C=C(C)C(=O)OCCCCCCCC(C)C
inactive: Potency [1] | Potency [2] | outcome [3] | outcome [4] | Potency [5] | activity change, positive = activation [6, 11] 2.01% | Potency [7] | Potency [8]

Brc1c(NC2=NCCN2)ccc2nccnc12
inactive: Potency [1] | Potency [2] | outcome [3] | Potency [5] | Potency [9] | activity change, positive = activation [6, 11] 3.51% [at 42.5 µM] | Potency [10] | Potency [7] | Potency [8]

COCCc1ccc(OCC(O)CNC(C)C)cc1 (stereo unspecified)
inactive: Potency [1] | Potency [2] | outcome [3] | Potency [5] | Potency [9] | activity change, positive = activation ([6]; at 42.5 µM (top of the series)) 5.48% | activity change, positive = activation ([6]; at 92.4 µM (top of the series)) -13% | Potency [10] | Potency [7]

CCC(=O)OC(C)c1ccccc1 (stereo unspecified)
inactive: Potency [1] | Potency [2] | outcome [3] | outcome [4] | Potency [9] | activity change, positive = activation [6, 11] 0.422% | Potency [7] | Potency [8]

CC(C)OC(=O)c1ccccc1
inactive: Potency [1] | Potency [2] | outcome [3] | outcome [4] | Potency [5] | activity change, positive = activation [6, 11] 0.248% | Potency [7] | Potency [8]

NS(=O)(=O)c1ccc(C(=O)O)cc1
inactive: Potency [1] | Potency [2] | outcome [3] | Potency [5] | Potency [9] | activity change, positive = activation [6, 11] 9.6% [at 42.5 µM] | Potency [8]

CCO/C([O-])=N/c1c[n+](N2CCOCC2)no1
inactive: Potency [1] | Potency [2] | outcome [3] | Potency [5] | Potency [9] | activity change, positive = activation [6, 11] 0.723% [at 42.5 µM] | Potency [10] | Potency [7] | Potency [8]

CC(C)NC(=O)NC(C)C
inactive: Potency [1] | Potency [2] | outcome [3] | outcome [4] | activity change, positive = activation [6, 11] -2.14% | Potency [10] | Potency [7] | Potency [8]

Cc1cccc(C)c1NC(=O)C(C)N (stereo unspecified)
active: Potency [8] 21.3 µM
inactive: Potency [1] | Potency [2] | outcome [3] | Potency [5] | Potency [9] | activity change, positive = activation [6, 11] 3.88% [at 42.5 µM] | Potency [10] | Potency [7]

OC[C@]1(O)OC[C@@H](O)[C@H](O)[C@@H]1O
inactive: Potency [1] | Potency [2] | outcome [3] | outcome [4] | Potency [5] | Potency [10] | Potency [7] | Potency [8]

CC(=O)OCC(CCn1cnc2cnc(N)nc21)COC(C)=O
inactive: Potency [1] | Potency [2] | outcome [3] | outcome [4] | Potency [5] | Potency [10] | Potency [7]

C[C@](N)(Cc1ccc(O)cc1)C(=O)O
inactive: activation [1] -7.31% [at 8.39 µM] | activity change, negative = cytotoxicity [2] 3.27% [at 6.97 µM] | activation (H2AX phosphorylation) [3] -0.087% [at 14 µM] | activity change, negative = cytotoxicity [5] 2.42% [at 14 µM] | activity, negative = inhibition [9] 3.87% [at 8.39 µM] | activity change, positive = activation [6, 11] 2.18% [at 8.39 µM] | activity change, negative = cytotoxicity [10] 0.0825% [at 6.97 µM] | cytotoxicity [8] 5.11% [at 6.97 µM]

CCOC(=O)CC(C)=O
inactive: Potency [1] | Potency [2] | outcome [3] | outcome [4] | Potency [5] | Potency [10] | Potency [7]

O=C1NC(=O)[C@@]2(CCOc3ccc(F)cc32)N1
inactive: Potency [1] | Potency [2] | outcome [3] | outcome [4] | Potency [5] | Potency [7] | Potency [8]

c1ccc(CC2=NCCN2)cc1
inactive: Potency [1] | Potency [2] | outcome [3] | Potency [5] | Potency [9] | activity change, positive = activation [6, 11] -1.01% [at 42.5 µM] | Potency [7] | Potency [8]

CCn1nc(C(=O)O)c(=O)c2cc3c(cc21)OCO3
inactive: Potency [1] | Potency [2] | outcome [3] | Potency [5] | Potency [9] | activity change, positive = activation [6, 11] 7.18% [at 42.5 µM] | Potency [10] | Potency [7] | Potency [8]

CCOC(=O)[C@H](CCc1ccccc1)N[C@@H](C)C(=O)N1[C@H](C(=O)O)C[C@@H]2CCC[C@@H]21
inactive: Potency [1] | Potency [2] | outcome [3] | Potency [5] | Potency [9] | activity change, positive = activation [6, 11] 3.92% [at 42.5 µM] | Potency [10] | Potency [8]

COC(=O)C1=C(C)NC(C)=C(C(=O)OC)C1c1ccccc1[N+](=O)[O-]
54.5 µM (active) and inactive: Potency [1]
49 µM (active) and inactive: Potency [2]
inactive: outcome [3] | Potency [5] | Potency [9] | activity change, positive = activation ([6]; at 42.5 µM (top of the series)) -8.97% | activity change, positive = activation ([6]; at 92.4 µM (top of the series)) -13.3% | Potency [10] | Potency [7] | Potency [8]

c1cnc(N2CCN(Cc3ccc4c(c3)OCO4)CC2)nc1
inactive: Potency [1] | Potency [2] | outcome [3] | Potency [5] | Potency [10] | Potency [8]

COC(=O)[C@@H](N)Cc1ccc(O)c(O)c1
inactive: Potency [1] | Potency [2] | outcome [4] | Potency [5] | Potency [9] | activity change, positive = activation [6, 11] 6.86% [at 42.5 µM] | Potency [10] | Potency [8]
